High-throughput results as filed in PubChem.
hgDAF-12 ag = H. glycines DAF-12 receptor agonists, primary screen, cell-based, luminescence, HEK293, GAL4 fusion, UAS-luciferase; Nuclear hormone receptor DAF-12 (Heterodera glycines), GAL4 fusion; HEK293 GAL4-hgDAF12 UAS-luciferase reporter, agonist luminescence; normalized to butyrate control; activation, % at 6.8 µM; 370,000 compounds, 1.8% hits;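 active = activation above a cutoff set at the mean of all screened compounds plus 3 SD, cut at about 10% in these data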
DAX1 inh-1 = DAX1 (NR0B1) inhibitors, primary screen, cell-based, HEK293, Gal4-DAX1, luciferase luminescence | AID 504766, 2011 | HEK293 Gal4-DAX1 luciferase reporter | Nuclear receptor subfamily 0 group B member 1 (Homo sapiens), P51843 | inhibition, % at 6.75 µM | 340,000 compounds, 0.99% hits;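 active = inhibition above the mean over all tested compounds plus 3 SD, cut at about 4.2% in these data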;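 note: inhibition shows as a rise in luminescence from relieved DAX1 repression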
Target sequence (P51843 207-470 limits assumed): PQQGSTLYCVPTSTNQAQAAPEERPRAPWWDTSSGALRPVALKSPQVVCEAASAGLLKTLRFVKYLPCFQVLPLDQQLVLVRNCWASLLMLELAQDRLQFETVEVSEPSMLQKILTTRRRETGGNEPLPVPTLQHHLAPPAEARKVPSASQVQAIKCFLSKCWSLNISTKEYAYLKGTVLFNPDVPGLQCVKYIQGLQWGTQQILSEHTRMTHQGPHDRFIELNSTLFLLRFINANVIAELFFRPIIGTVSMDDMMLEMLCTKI
DAX1 inh-2 = DAX1 (NR0B1) inhibitors on StAR promoter, primary screen, cell-based, luminescence, SF-1 (NR5A1), full-length DAX-1. inhibition, % at 6.8 µM. AID 652010, 2013. HEK293T StAR-luciferase reporter, SF-1/DAX-1 repression relief. 370,000 compounds, 1.1% hits;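 active = inhibition above the mean over all tested compounds plus 3 SD, cut at about 3.6% in these data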;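 note: higher inhibition means more luminescence from relief of DAX-1 repression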
ssDAF-12 act = S. stercoralis DAF-12 nuclear receptor activators, primary screen, cell-based, luminescence, HEK293, GRIP1 co-expression, lit1-tk-luc | activation, % at 6.8 µM | HEK293 ssDAF-12/GRIP1 lit1-tk-luc reporter; % of 3 µM dafachronic acid response | Nuclear hormone receptor DAF-12 (Strongyloides stercoralis) | 370,000 compounds, 1% hits | AID 652126, 2013;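 active = activation above the mean over all tested compounds plus 3 SD, cut at about 0.9% in these data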
SMARCA2 activ = SMARCA2 (BRM) function activators, primary screen, cell-based, luminescence, high throughput | activation, % at 9.1 µM | 370,000 compounds, 1% hits | MG213 cells, MMTV-luciferase reporter, dexamethasone, overnight; in the data active = activation above about 7.8%
hcDAF-12 act = H. contortus DAF-12 nuclear receptor activators, primary screen, cell-based, luminescence, HEK293, lit1-tk-luc reporter | HEK293 hcDAF-12 lit1-tk-luc reporter; 0% DMSO, 100% Δ7-dafachronic acid | activation, % at 6.8 µM | AID 652067, 2013 | 370,000 compounds, 1.4% hits;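 active = activation above the mean of all tested compounds plus 3 SD, cut at about 5.5% in these data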
Each line names hits and unclear results; the compound was inactive in the other large screens. An excerpt weighted towards active compounds, which were near 4.8% of everything screened.

O=c1oc2cc(O)ccc2cc1S(=O)(=O)c1ccccc1	none
COc1ccc(-c2c(Cc3ccccc3)nc(NC(=O)c3ccccc3F)n2C)cc1	none (no result: DAX1 inh-1)
O=C(Nc1nncs1)c1cc2c(s1)CCC2	hgDAF-12 ag 12
c1cncc(Nc2nc(-c3cccs3)cs2)c1	none (no result: hgDAF-12 ag, DAX1 inh-2, ssDAF-12 act, SMARCA2 activ, hcDAF-12 act)
CCCCCCn1c(COc2ccccc2F)nnc1SCC(=O)c1c(N)n(C)c(=O)n(C)c1=O	ssDAF-12 act 1.2 (no result: DAX1 inh-1)
CC(=O)Nc1ccc(C=NNc2ccc(S(=O)(=O)Nc3ccccc3C(=O)O)cc2[N+](=O)[O-])cc1	none
O=C(/C=C(\Nc1ccccc1)c1ccccc1)c1ccccc1	none (no result: DAX1 inh-1)
O=C(O)C1=C(C(=O)Nc2ccc(F)c(Cl)c2)CCCC1	none
Cc1cccc(C(=O)NCC(=O)NCCCSc2ccccc2)c1	none
CN1/C(=C\C=C2/SC(=S)NC2=O)C(C)(C)c2ccccc21	none
CCSc1nnc(N2C(=O)CC(c3ccsc3)C3=C2CC(C)(C)CC3=O)s1 (stereo not given)	DAX1 inh-1 5.3
CCCCNC(=S)N(CCN(CC)CC)Cc1cc2cc3c(cc2[nH]c1=O)OCO3	none
Cc1ccc(Nc2nc(CSc3nnnn3C)cs2)cc1	hgDAF-12 ag 11.0
O=C(/C=C/c1ccco1)Nc1cccc(NC(=O)/C=C/c2ccco2)n1	hgDAF-12 ag 11.4, hcDAF-12 act 6.4
CCOc1ccc2nc(N/C(N)=N/C(=S)Nc3ccc(C)c(C)c3)nc(C)c2c1	none
CC(C)(CCl)C(=O)Nc1ccc(C(F)(F)F)cc1	ssDAF-12 act 1.1
C/C(CC(=O)NC(C)(C)C)=N\NC(=O)c1ccccc1N	DAX1 inh-1 4.7
CCn1c(/C=C/c2ccccc2Cl)nc2ccccc2c1=O	none
Cc1cccc(N=C2NN=C(c3ccccc3F)CS2)c1C	none
CCCCCCCCN1C(=O)[C@@H](CC(=O)NCCC(C)C)C[C@@]2(C(=O)OC)C1=C[C@H](C(C)(C)C)O[C@@H]2C	none (no result: DAX1 inh-1)
O=C(NCCc1c[nH]c2ccccc12)OCc1cn(-c2ccc(F)cc2F)nn1	none (no result: DAX1 inh-1)
O=C(NNS(=O)(=O)c1ccc(Cl)cc1Cl)c1cc2ncc(C(F)(F)F)cc2s1	hcDAF-12 act 6.0
COc1ccc(OCc2cccc(C(=O)Nc3cc(C)on3)c2)cc1	none
CN1CCN(c2nc(-c3ccc(C(C)(C)C)cc3)nc3ccccc23)CC1	hcDAF-12 act 6.2
CC(C)(C)c1ccc(-c2cc(C(=O)NNC(=O)Nc3ccccc3)c3ccccc3n2)cc1	hgDAF-12 ag 11.2, DAX1 inh-2 3.9
CC(=O)c1sc2nc(C)cc(C)c2c1N	none
COC(=O)Cn1c(C(O)c2ccccc2)nc2ccccc21 (stereo not given)	ssDAF-12 act 1.7
Cc1cccc(NC(=O)[C@@H]2CC(=O)O[C@@H]2c2ccccc2)c1C	none (no result: DAX1 inh-1)
CC(C)C[C@H]1COc2cc(Br)ccc2S(=O)(=O)N1Cc1cn(Cc2ccc(F)cc2)nn1	none (no result: DAX1 inh-1)
Cc1ccc(NC(=O)C(=O)NCCCN2CCCC2=O)c(C)c1	none
O=C(CCCCCNC(=O)N1CCn2c1nc1ccccc12)N[C@@H](Cc1ccccc1)C(=O)O	DAX1 inh-1 4.5
Cc1cc(N)n2ncc(-c3ccccc3)c2n1	hgDAF-12 ag 11
O=C(C1CCC(Cn2c(=S)[nH]c3ccccc3c2=O)CC1)N1CCOCC1 (stereo not given)	DAX1 inh-1 5.7
C[C@H]1CCCC(=O)N[C@@H](c2ccccc2)[C@@H](C)CCCC(=O)N[C@H]1c1ccccc1	none (no result: DAX1 inh-1)
COc1ccccc1NC(=O)COC(=O)CCc1ccc(S(=O)(=O)N2CCOCC2)cc1	none
CCc1ccc(/C(C)=N\Nc2ccc([N+](=O)[O-])cc2)cc1	DAX1 inh-1 4.3
CC(=O)Nc1ccc(NC(=O)CCCc2c[nH]c3ccccc23)cc1	DAX1 inh-1 5.0
COc1ccc(-c2[nH]ncc2CN(C)CCCN2CCOCC2)cc1F	DAX1 inh-1 5.9
CC(CN1CCN(Cc2ccccc2)CC1)c1ccccc1 (stereo not given)	none
C[C@@H]1CN([C@H](C)CO)C(=O)CCCn2cc(nn2)CO[C@H]1CN(C)C(=O)Nc1cccc(Oc2ccccn2)c1	DAX1 inh-1 6.3
O=C(NCc1cccnc1)Nc1ccccc1	ssDAF-12 act 1.0
O=C1CCCCCN1Cc1nnc(SCc2nc3ccccc3s2)n1-c1ccccn1	ssDAF-12 act 1.9, hcDAF-12 act 5.7
COc1ccc(CNC2CCC23CCC(c2ccccc2)CC3)cc1OC (stereo not given)	none (no result: DAX1 inh-1, DAX1 inh-2, SMARCA2 activ)
Nc1ccc(Cc2ccc([N+](=O)[O-])cc2)cc1	DAX1 inh-1 5.2
CN(C)CCCNC(=O)CC1C[C@H](C(=O)N2CCCCC2)[C@@]2(CCc3ccccc3)c3[nH]c4ccccc4c3CCN2C1=O (stereo not given in full)	DAX1 inh-2 3.9
O=C(O)/C=C/C(=O)Nc1ccc(-c2ccccc2)cc1	hgDAF-12 ag 11
Cc1c(C)n(Cc2ccc(-c3ccccc3C(=O)O)cc2)c2ccc(C(=O)N[C@@H](C)c3ccc(Br)cc3)cc12	none (no result: DAX1 inh-1)
CCN(CC)CC(O)CN1C(=O)NC(C)(C)C1=O (stereo not given)	DAX1 inh-1 4.3
Cc1ccn2c(Nc3ccc4c(c3)OCO4)c(-c3ccccn3)nc2c1	hcDAF-12 act 6.0
Clc1ccsc1-c1csc(-c2cccnc2)n1	none
COc1ccc(-c2ccc3c(n2)CCCN3S(=O)(=O)c2cccs2)cc1	none (no result: DAX1 inh-1)
Cc1ncsc1C(=O)Nc1nc2c(s1)CCCC2	hgDAF-12 ag 12.9
COc1ccc(CN2C/C(=C/c3ccc(C)cc3)N3C(=O)C[C@@H](c4ccccc4)N=C23)c(OC)c1	none (no result: DAX1 inh-1)
COc1cc(Cl)ccc1OCc1cc(C(=O)N(C)CCc2cnn(C)c2)no1	hgDAF-12 ag 12, hcDAF-12 act 6.1
Cc1ccc(S(=O)(=O)NC2c3cccc4cccc(c34)C2Sc2nc(C)cc(C)n2)cc1 (stereo not given)	ssDAF-12 act 1.4
CC(C)c1nnc(NC(=O)c2cc3cc(Br)ccc3oc2=O)s1	none
COc1ccc(CC2(CO)CCN(Cc3ccncc3)CC2)cc1	none
CCOC(=O)N[C@@H](Cc1cccnc1)C(=O)N1CCC[C@H]1C(=O)NC1CCCC1	none (no result: DAX1 inh-1)
